RECQ1 inh-1 – inhibitors of human RECQ1 DNA helicase. P46063. RECQ1 DNA unwinding, red fluorescence kinetic read. Potency, µM (doses to about 57.3 µM), inactives show at the top dose activity, negative = inhibition, actives largely listed as inhibitors. 0.54% of 240,000 active. AID 2549;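 note: plate controls were vehicle for no effect and no enzyme for full effect; nearly all actives have a fitted effect of over 30% in size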
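50 nM RECQ1T1 preincubated 15 min with compound in Tris pH 8.0 buffer with MgCl2, DTT, Tween-20 and 2.5 ug/ml poly(dI-dC); started with 200 nM TAMRA/BHQ-2 forked duplex and 2 mM ATP. Unwinding read as fluorescence (525/598 nm), two reads 2 h apart.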
BLM helicase inh – Bloom syndrome helicase (human) inhibition | recombinant BLM DNA unwinding, fluorescence dequenching | P54132 | Potency, µM (doses to about 56.1 µM), for inactives: top-dose activity change, negative = inhibition, hits mostly inhibitors | 0.2% of 350,000 active;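 note: plate controls were vehicle for no effect and no enzyme for full effect; nearly all actives have a fitted effect of over 35% in size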
KAT2A inh – blocks human GCN5L2 histone acetyltransferase | Q92830 | GCN5L2 HAT assay, ThioGlo1 CoA-SH fluorescence | Potency, µM (top dose mostly 58.9 µM), inactives show at the top dose activity change, negative = inhibition, usual class: inhibitors | 0.21% of 390,000 active | AID 504327
Target sequence (Q92830 whole entry, looked up): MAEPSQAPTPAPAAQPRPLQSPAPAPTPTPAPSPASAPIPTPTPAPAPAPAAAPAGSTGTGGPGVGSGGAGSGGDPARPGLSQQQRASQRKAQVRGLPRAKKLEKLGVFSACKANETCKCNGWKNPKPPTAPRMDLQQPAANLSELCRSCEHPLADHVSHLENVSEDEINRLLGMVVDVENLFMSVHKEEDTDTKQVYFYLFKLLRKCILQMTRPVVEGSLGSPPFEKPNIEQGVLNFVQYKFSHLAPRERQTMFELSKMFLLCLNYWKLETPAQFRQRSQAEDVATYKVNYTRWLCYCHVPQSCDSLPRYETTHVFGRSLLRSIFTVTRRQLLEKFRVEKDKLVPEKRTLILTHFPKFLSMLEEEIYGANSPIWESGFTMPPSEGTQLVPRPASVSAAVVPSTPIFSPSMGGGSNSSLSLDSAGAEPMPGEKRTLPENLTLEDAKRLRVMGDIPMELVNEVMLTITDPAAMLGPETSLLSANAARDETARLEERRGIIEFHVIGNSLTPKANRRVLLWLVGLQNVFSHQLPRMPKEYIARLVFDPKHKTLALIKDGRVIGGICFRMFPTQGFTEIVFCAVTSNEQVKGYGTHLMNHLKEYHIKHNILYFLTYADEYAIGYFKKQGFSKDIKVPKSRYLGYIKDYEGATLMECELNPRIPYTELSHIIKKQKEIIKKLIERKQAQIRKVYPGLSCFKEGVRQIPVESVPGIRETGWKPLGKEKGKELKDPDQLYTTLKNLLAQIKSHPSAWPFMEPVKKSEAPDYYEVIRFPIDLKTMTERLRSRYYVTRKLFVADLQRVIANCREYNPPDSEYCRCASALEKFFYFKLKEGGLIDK
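Compounds, pin-transferred from DMSO stocks, meet 20nM GCN5L2 for 15 min before the reaction begins with H3(1-25) peptide (75uM) and acetyl-CoA (70uM). Thiol-reactive ThioGlo1 reports CoA release over 20 min at room temperature.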
APEX1 inh – inhibitors of human APE1 endonuclease; recombinant APE1, TAMRA/BHQ-2 abasic DNA cleavage fluorescence; 0.35% of 350,000 active; P27695; Potency, µM (doses to about 65.8 µM), inactives show at the highest dose activity change, negative = inhibition, hits mostly inhibitors;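 note: plate controls were vehicle for no effect and reference inhibitor for full effect; nearly all actives have a fitted effect of over 55% in size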
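Enzyme (0.75 nM final) and test compound are incubated 15 min at room temperature before adding 50 nM quenched THF abasic-site duplex. Cleavage dequenches TAMRA, followed at 525/598 nm over three reads one minute apart.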
TDP1 block – inhibitors of human tyrosyl-DNA phosphodiesterase TDP1; Potency, µM (top dose mostly 130 µM), for the others: at the highest dose activity change, negative = inhibition, usual class: inhibitors; recombinant TDP1, AlphaScreen DNA substrate cleavage; 0.28% of 350,000 active; note: nearly all actives have a fitted effect of over 40% in size
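Recombinant E. coli-expressed Tdp1 (1 nM) preincubated with compound 15 min at RT, then 5'-biotin/3'-phosphotyrosine-FITC DNA substrate (15 nM) added for 5 min. AlphaScreen beads (10 ug/ml) added, 10 min RT; tyrosine-FITC cleavage read as signal loss.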
RECQ1 inh conf – confirmation of human RECQ1 helicase inhibitors | shares compounds with RECQ1 inh-1 | RECQ1 helicase DNA unwinding, fluorescence | Potency, µM (highest dose often 229 µM), inactives show at the highest dose activity change, negative = inhibition, most hits filed as inhibitors | 28% of 610 active | AID 2708; note: nearly all actives have a fitted effect of over 45% in size
RECQ1 ADP FP – ADP displacement flagged in RECQ1 inhibitor counter-screen; shares compounds with RECQ1 inh-1; ADP fluorescence polarization displacement counterscreen; Potency, µM (top dose mostly 228 µM), inactives show at the highest dose activity change, negative = inhibition, usual class: inhibitors; 27% of 530 active; AID 2711; note: nearly all actives have a fitted effect of over 45% in size
RECQ1 inh-2 – confirmation of human RECQ1 helicase inhibitors; shares compounds with RECQ1 inh-1; recombinant RECQ1 DNA unwinding, red fluorescence; Potency, µM (highest dose often 119 µM), without a hit: at the highest dose activity, negative = inhibition, hits mostly inhibitors; 15% of 1,100 active; AID 504841; note: nearly all actives have a fitted effect of over 50% in size
The depositor's hits bear a star; i = inactive; ? = inconclusive; / = not tested or not shown; [ ] = dose if it differs, or a comment. This is a sample that favours compounds with a hit; in the whole collection about 0.87% have one here. Calls come from the whole dose curve; as a rule, active = well fitted curve in the direction sought with a large enough effect; inconclusive = small, poorly fitted or top-dose-only effect, or another doubt; inactive = no such curve, though single readings can be large; an effect the other way counts as inactive or inconclusive. Unless noted, % is set by controls: 0 for no effect and ±100 for the full control effect; potency is the fitted concentration of half-maximal effect.

SMILES	RECQ1 inh-1	BLM helicase inh	KAT2A inh	APEX1 inh	TDP1 block	RECQ1 inh-2	others
O=C(O)c1cccc(N=NN2CCOCC2)c1	i	-3.2%	-2.9%	2.6%	3.6%	/
CC[C@H]1OC(=O)[C@H](C)C(=O)[C@H](C)[C@@H](OC2O[C@H](C)C[C@H](N(C)C)[C@@H]2O)[C@@](C)(OC)C[C@@H](C)C(=O)[C@@H](C)C2N(CCCCn3cnc(-c4cccnc4)c3)C(=O)O[C@@]21C (some centres not stated)	/	-10.6%	4.3%	/	/	/
CCc1cc(=O)oc2cc(C)cc(OCC(=O)N[C@@H](CSCc3ccccc3)C(=O)O)c12	/	0.9%	-4.3%	8.9%	/	/
N#Cc1nc(Nc2ccc(Br)cc2)nc(NC2CCCC2)n1	/	/	/	/	-2.2%	/
O=S(=O)(c1ccccc1)c1nc(NC2CC2)sc1Cl	39.8µM*	-1.7%	2.1%	16.8%	0.5%	-5.0%
Cc1ccccc1CSc1nnc(NC(=O)Cc2cccs2)s1	39.8µM*	-21.1%	-2.6%	?	2.6%	-28.5%
COc1cc(/C=N/N2C(=O)CSC2=S)ccc1O	?	-1.0%	-7.9%	4.3%	-9.8%	?
Cc1cccc(N2CCN(C(=O)Cc3ccc(-n4c(=O)[nH]c5ccsc5c4=O)cc3)CC2)c1C	-9.9%	2.5%	-2.3%	16.8%	5.3%	/	RECQ1 inh conf=-9.6%;RECQ1 ADP FP=20.9%
Cc1ccc(OCc2ccc(C(=O)O)o2)cc1C	/	-6.9%	-15.1%	-3.5%	/	/
COc1cccc(C2c3c(ncn(-c4ccc(C#N)cc4)c3=N)Oc3ccc4ccccc4c32)c1 (configuration not stated)	/	/	/	/	-0.4%	/
CO[C@H]1C=CO[C@@]2(C)Oc3c(C)c(O)c4c(O)c(c5c(nc6cc(C)ccn65)c4c3C2=O)NC(=O)/C(C)=C\C=C[C@H](C)[C@H](O)[C@@H](C)[C@@H](O)[C@@H](C)[C@H](OC(C)=O)[C@@H]1C	/	/	/	-0.7%	/	/
O=C(CSc1nnc(-c2ccccc2)n1Cc1ccccc1)N1CCOCC1	2.8%	-3.0%	2.3%	8.2%	1.9%	/
CC(C)C[C@H](NC(=O)c1nc[nH]c1C(=O)NCCCCCNC(=O)OC(C)(C)C)C(=O)OCc1ccccc1	?	-16.3%	-11.9%	?	10.3%	-19.8%
Cc1ccc(SCC(=O)Nc2cccc(C)c2)cc1	25.1µM*	-0.2%	-10.9%	-2.0%	-7.2%	-11.9%
O=C(c1cccc(Br)c1)N1CCCc2ccccc21	/	-1.0%	-5.7%	-19.6%	/	/
COc1ccc2c(c1)c(=O)oc1cc(OCC(=O)NC3CC3)ccc12	i	-5.4%	-2.7%	?	/	/
O=C1CCc2cc(S(=O)(=O)Nc3ccc(-c4ccccc4)cc3)ccc2N1	/	/	/	/	2.7%	/
Cn1c(Cn2nnc3ccccc32)nnc1SCC(=O)N1c2ccccc2Sc2ccccc21	i	-5.2%	-16.1%	?	9.6%	/	RECQ1 inh conf=-3.6%;RECQ1 ADP FP=24.9%
O=C(CSc1ccc(-c2ccco2)nn1)NCCc1ccccc1	39.8µM*	-25.8%	-11.3%	?	2.6%	-13.9%
C=CCn1c(SCC(=O)N2c3ccccc3Sc3ccccc32)nnc1-c1ccco1	-1.8%	-7.1%	-4.9%	-0.6%	/	/	RECQ1 inh conf=-9.6%;RECQ1 ADP FP=10.8%
COc1ccc(-c2nc3cnc(N4CCOCC4)nc3n(-c3ccc(OC)cc3)c2=O)cc1	?	-16.3%	?	14.1µM*	/	-3.5%
COc1ccc(CCNC(=O)CSc2ccc(-c3ccco3)nn2)cc1	35.5µM*	-18.2%	?	?	-2.5%	?
CCOC(=O)c1c(-c2ccc(C)o2)csc1NC(=O)CSc1nncs1	1.78µM*	2.2%	?	?	8.2%	/	RECQ1 inh conf=15.1%[114 µM];RECQ1 ADP FP=186.6%[91.9 µM]
CC(C)(C)c1ccc(C(=O)CS(=O)(=O)c2ccccc2)cc1	?	-6.5%	58.4%	14.2%	2.5%	-14.6%
Cc1ccc(C)c(N2CCN(C(=O)Cc3ccc(-n4c(=O)[nH]c5ccsc5c4=O)cc3)CC2)c1	2.3%	-5.8%	-8.7%	9.4%	0.0%	/
SMILES	RECQ1 inh-1	BLM helicase inh	KAT2A inh	APEX1 inh	TDP1 block	RECQ1 inh-2	others
N[C@@H](CCC(=O)N[C@@H](CS)C(=O)NCC(=O)O)C(=O)O	/	/	/	-2.7%	/	/
CC(=O)c1ccc(Sc2ccccc2N)c([N+](=O)[O-])c1	2.0%	-10.9%	-3.6%	1.8%	11.4%	/
CCOC(=O)c1c(NC(=O)C2C3C=CC(C3)C2C(=O)O)sc2c1CCCC2 (configuration not stated)	i	2.5%	10.9%	4.4%	6.0%	/
Cc1ccc(CNc2ccc(N3CCN(C(=O)OC(C)(C)C)CC3=O)cc2)cc1	/	/	/	21.0%	/	/
C[C@H](NC(=O)c1nc[nH]c1C(=O)N[C@@H](Cc1ccccc1)C(=O)OCc1ccccc1)c1ccccc1	39.8µM*	-14.6%	-11.4%	-6.6%	11.5%	-24.4%
CCCn1c(-c2ccc(F)cc2)nc2c(NCCCN(CC)CC)nc(C)nc21	-11.2%	-5.5%	/	0.2%	9.9%	/
Cc1ccc(S(=O)(=O)c2cc3c(=O)n4ccccc4nc3n(Cc3ccco3)c2=N)cc1	14.1µM*	-5.0%	-0.5%	?	4.4%	?
Cc1nc2cc(C(=O)O)ccc2s1	-3.3%	-5.4%	0.0%	12.4%	-6.1%	/
COC(=O)c1cn(C)c2ccc(S(=O)(=O)N3CCCC3)cc2c1=O	?	-2.0%	-16.6%	-3.4%	4.0%	-31.0%
Cc1ccc(S(=O)(=O)NC2=NCN(CCOC(=O)c3ccccc3)CN2)cc1	31.6µM*	3.0%	0.0%	3.5%	3.9%	1.4%
O=C(O)c1cc(N=Nc2ccc(O)c(C(=O)O)c2)ccc1O	/	-7.0%	-7.8%	/	/	/
O=C(CSc1nnc(-c2cccc(S(=O)(=O)N3CCCC3)c2)n1-c1ccccc1)Nc1ccccc1	/	/	/	16.7%	/	/
O=C(/C=C/c1ccco1)N(c1ccccn1)c1ccccn1	?	?	?	?	/	44.7µM*
O=C(CNC(=O)c1ccc([N+](=O)[O-])cc1)OC(C(=O)Nc1cc(C(F)(F)F)ccc1Cl)c1ccccc1 (configuration not stated)	/	/	/	/	0.6%	/
CCCCOc1ccc(S(=O)(=O)N2CCN(c3ccccc3OCC)CC2)cc1	/	-3.7%	-3.9%	/	-1.3%[12.3 µM]	/
COCCCc1cc(F)c(S(=O)(=O)N2CCN(S(=O)(=O)c3ccc4c(c3)OCCO4)CC2)cc1F	/	/	/	/	0.6%	/
Cc1cc(C)c(NC(=O)CSc2nc(=O)[nH]c3c2CCCC3)c(C)c1	/	0.6%	-11.3%	/	2.6%	/
O=C(/C=C/c1ccc2c(c1)OCO2)Nc1nc(-c2ccccc2)cs1	1.41µM*	-10.9%	-26.2%	8.9%	-5.9%	?	RECQ1 inh conf=-3.2%[114 µM];RECQ1 ADP FP=6.4%[91.9 µM]
N#Cc1c(-c2cccc(C(F)(F)F)c2)no[n+]1[O-]	/	/	/	-7.6%	/	/

From PubChem
